# Where two headings read alike, the source gives them in different places.
# How the values were obtained:
# Set-up in all cases: species or system human, MV4-11 + K-562 + COLO205 + SK-N-BE2 + OVCAR-8
# DDR1 = settings: read-out: apparent Kd, n = 1
# TEC = settings: read-out: apparent Kd, n = 1
# IKBKE = settings: read-out: apparent Kd, n = 1
# MAP4K3 = settings: read-out: apparent Kd, n = 1
# RPS6KA1 = settings: read-out: apparent Kd, n = 1
# SLK = settings: read-out: apparent Kd, n = 1
# TGFBR1 = settings: read-out: apparent Kd, n = 1
# CDK10 = settings: read-out: apparent Kd, n = 1
# AKT2 = settings: read-out: apparent Kd, compound concentrations: 100 nM and 1000 nM (sheet 'Samples'), n = 1
# AKT3 = settings: read-out: apparent Kd, n = 1
# MAP4K2 = settings: read-out: apparent Kd, n = 1
# TP53RK = settings: read-out: apparent Kd, compound concentrations: 100 nM and 1000 nM (sheet 'Samples'), n = 1
# MAP4K5 = settings: read-out: apparent Kd, compound concentrations: 100 nM and 1000 nM (sheet 'Samples'), n = 1
# NEK9 = settings: read-out: apparent Kd, n = 1
# MAP2K1 = settings: read-out: apparent Kd; compound concentrations: 100 nM and 1000 nM (sheet 'Samples'), CATDS: 3.7479108323340499E-3; n = 1
# PIK3C2A = settings: read-out: apparent Kd, compound concentrations: 100 nM and 1000 nM (sheet 'Samples'), n = 1
# PIK3C3 = settings: read-out: apparent Kd, n = 1
# PIM2 = settings: read-out: apparent Kd, n = 1
# STK11 = settings: read-out: apparent Kd, compound concentrations: 100 nM and 1000 nM (sheet 'Samples'), n = 1
# MAP2K2 = settings: read-out: apparent Kd; compound concentrations: 100 nM and 1000 nM (sheet 'Samples'), CATDS: 5.9505583835806203E-3; n = 1
# [1] = compound concentrations:100 nM and 1000 nM (sheet 'Samples')
structure (smiles),measurement,setting,value
CN1C[C@@H]2Cn3c(c(C4=C(c5cn(C)c6ccccc56)C(=O)NC4=O)c4ccccc43)C[C@H]2C1.Cl [RO0320234-001],potency estimated from few doses,DDR1; [1],1520 nM
same,potency estimated from few doses,TEC; [1],1190 nM
CNC(=O)c1ccccc1Nc1nc(Nc2ccc(N3CCOCC3)cc2)ncc1Cl.Cl [GSK1576028A],potency estimated from few doses,IKBKE; [1],1540 nM
same,potency estimated from few doses,MAP4K3; [1],1670 nM
same,potency estimated from few doses,RPS6KA1; [1],683 nM
same,potency estimated from few doses,SLK; [1],1120 nM
same,potency estimated from few doses,TEC; [1],57.7 nM
same,potency estimated from few doses,TGFBR1; [1],780 nM
Cc1ccc2c(-c3ccncc3)c(-c3ccc(F)cc3)nn2c1.Cl [GW461484A],potency estimated from few doses,CDK10; [1],1410 nM
Fc1ccc(-c2c(-c3ccncc3)[nH]c3cccnc23)cc1 [RO1153853-000],potency estimated from few doses,"TGFBR1; compound concentrations: 100 nM and 1000 nM (sheet 'Samples'), CATDS: 5.3195917052411702E-2",1310 nM
Cl.ON=C1CCc2cc(-c3nc(C4CCNCC4)[nH]c3-c3ccncc3)ccc21 [SB-614067-R],potency estimated from few doses,TGFBR1; [1],1170 nM
CCn1c(-c2nonc2N)nc2c(-c3ccccc3)ncc(OCCCN)c21.CCn1c(-c2nonc2N)nc2c(-c3ccccc3)ncc(OCCCN)c21.O=C(O)C(F)(F)F.O=C(O)C(F)(F)F [GSK260205A],potency estimated from few doses,AKT2; CATDS: 4.8057080770149398E-2,339 nM
CCn1c(-c2nonc2N)nc2c(C#CC(C)(C)O)nc(CN3CCCC3)cc21 [GSK1000163A],potency estimated from few doses,"AKT3; compound concentrations: 100 nM and 1000 nM (sheet 'Samples'), CATDS: 0.185643756681795",1430 nM
Cc1cccc(Nc2nc(N[C@H]3CCCC[C@H]3N)ncc2C(N)=O)c1.Cl [GSK986310C],potency estimated from few doses,MAP4K2; [1],2080 nM
CC(C)N1CCC(n2cnc(-c3ccc(F)cc3)c2-c2ccnc(N)n2)CC1 [SB-223132],potency estimated from few doses,DDR1; [1],928 nM
CONC1=NC(=O)/C(=C/c2ccc3ncccc3c2)S1 [RO4613269-000],potency estimated from few doses,TP53RK; CATDS: 0.12819898124354101,2200 nM
O=C1NC(=O)C(N2CCc3ccccc32)=C1c1ccccc1Cl [SB-373598],potency estimated from few doses,TEC; [1],904 nM
Cc1ccc(Nc2ccnc(Nc3ccc4c(c3)CS(=O)(=O)C4)n2)cc1O.Cl [GW579362A],potency estimated from few doses,"CDK10; compound concentrations: 100 nM and 1000 nM (sheet 'Samples'), CATDS: 3.9153038455417302E-2",602 nM
Cc1cccc(-c2nc(Nc3ccncc3)c3sccc3n2)n1 [GW869641X],potency estimated from few doses,MAP4K2; [1],669 nM
CCOC(=O)N1CCC(n2cnc(-c3ccc(F)cc3)c2-c2ccnc(N)n2)CC1 [SB-219952],potency estimated from few doses,"DDR1; compound concentrations: 100 nM and 1000 nM (sheet 'Samples'), CATDS: 1.23341339187386E-2",531 nM
same,potency estimated from few doses,"TEC; compound concentrations: 100 nM and 1000 nM (sheet 'Samples'), CATDS: 8.8843344260598894E-3",1200 nM
COc1ccc(Nc2ncc(C#N)c(Nc3ccccc3C(N)=O)n2)cc1N1CCN(C)CC1.Cl [GSK1558669A],potency estimated from few doses,"CDK10; compound concentrations: 100 nM and 1000 nM (sheet 'Samples'), CATDS: 6.1619993305959599E-3",1450 nM
same,potency estimated from few doses,"DDR1; compound concentrations: 100 nM and 1000 nM (sheet 'Samples'), CATDS: 8.5132006877523293E-3",319 nM
same,potency estimated from few doses,"IKBKE; compound concentrations: 100 nM and 1000 nM (sheet 'Samples'), CATDS: 7.4158435365071704E-3",548 nM
same,potency estimated from few doses,"MAP4K3; compound concentrations: 100 nM and 1000 nM (sheet 'Samples'), CATDS: 1.16453060646116E-2",123 nM
same,potency estimated from few doses,MAP4K5; CATDS: 7.4217938627351198E-3,546 nM
same,potency estimated from few doses,"NEK9; compound concentrations: 100 nM and 1000 nM (sheet 'Samples'), CATDS: 1.04770728264292E-2",164 nM
same,potency estimated from few doses,"RPS6KA1; compound concentrations: 100 nM and 1000 nM (sheet 'Samples'), CATDS: 1.0869541528388701E-2",148 nM
same,potency estimated from few doses,"SLK; compound concentrations: 100 nM and 1000 nM (sheet 'Samples'), CATDS: 1.35175429318502E-2",84.7 nM
O=C1N=C(NCCc2ccc(Cl)cc2)S/C1=C\c1ccc2ncccc2c1 [RO4498479-000],potency estimated from few doses,"AKT3; compound concentrations: 100 nM and 1000 nM (sheet 'Samples'), CATDS: 7.4016289423583202E-3",1320 nM
same,potency estimated from few doses,"DDR1; compound concentrations: 100 nM and 1000 nM (sheet 'Samples'), CATDS: 7.1142371440619002E-3",1530 nM
same,potency estimated from few doses,"RPS6KA1; compound concentrations: 100 nM and 1000 nM (sheet 'Samples'), CATDS: 6.6850452112440202E-3",2010 nM
same,potency estimated from few doses,"TEC; compound concentrations: 100 nM and 1000 nM (sheet 'Samples'), CATDS: 9.3913889163932396E-3",646 nM
Cn1ncc2c(N)ncnc21 [SKF-18267],potency estimated from few doses,AKT2; CATDS: 5.1088836681336602E-3,780 nM
same,potency estimated from few doses,"DDR1; compound concentrations: 100 nM and 1000 nM (sheet 'Samples'), CATDS: 4.82198778497934E-3",876 nM
same,potency estimated from few doses,"IKBKE; compound concentrations: 100 nM and 1000 nM (sheet 'Samples'), CATDS: 4.4054249402622498E-3",1060 nM
same,potency estimated from few doses,MAP2K1,1590 nM
same,potency estimated from few doses,"MAP4K2; compound concentrations: 100 nM and 1000 nM (sheet 'Samples'), CATDS: 4.7977079984097802E-3",885 nM
same,potency estimated from few doses,"MAP4K3; compound concentrations: 100 nM and 1000 nM (sheet 'Samples'), CATDS: 3.8804201859816102E-3",1450 nM
same,potency estimated from few doses,MAP4K5; CATDS: 3.7006195337176699E-3,1650 nM
same,potency estimated from few doses,"NEK9; compound concentrations: 100 nM and 1000 nM (sheet 'Samples'), CATDS: 5.3187042778019703E-3",722 nM
same,potency estimated from few doses,PIK3C2A; CATDS: 5.9586884702388498E-3,587 nM
same,potency estimated from few doses,"PIK3C3; compound concentrations: 100 nM and 1000 nM (sheet 'Samples'), CATDS: 6.1778157574045199E-3",552 nM
same,potency estimated from few doses,"PIM2; compound concentrations: 100 nM and 1000 nM (sheet 'Samples'), CATDS: 4.10108684490637E-3",1260 nM
same,potency estimated from few doses,"RPS6KA1; compound concentrations: 100 nM and 1000 nM (sheet 'Samples'), CATDS: 4.0621123256608799E-3",1290 nM
same,potency estimated from few doses,"SLK; compound concentrations: 100 nM and 1000 nM (sheet 'Samples'), CATDS: 4.0721330084515098E-3",1280 nM
same,potency estimated from few doses,STK11; CATDS: 3.27350856558018E-3,2430 nM
same,potency estimated from few doses,"TEC; compound concentrations: 100 nM and 1000 nM (sheet 'Samples'), CATDS: 5.5600102138742497E-3",665 nM
same,potency estimated from few doses,"TGFBR1; compound concentrations: 100 nM and 1000 nM (sheet 'Samples'), CATDS: 5.0317884305657503E-3",804 nM
same,potency estimated from few doses,TP53RK; CATDS: 3.61485371112703E-3,1760 nM
COc1cccc2c(-c3ccncc3)c(-c3ccc(F)cc3)nn12 [GW468513X],potency estimated from few doses,"TGFBR1; compound concentrations: 100 nM and 1000 nM (sheet 'Samples'), CATDS: 4.1244315663660498E-2",1080 nM
O=C(O)C(F)(F)F.O=C(O)C(F)(F)F.O=c1[nH]ccc2nc(N[C@@H]3CCCNC3)nc(Nc3ccc(S(=O)(=O)N4CCOCC4)cc3)c12.O=c1[nH]ccc2nc(N[C@@H]3CCCNC3)nc(Nc3ccc(S(=O)(=O)N4CCOCC4)cc3)c12 [GSK2177277A],potency estimated from few doses,"CDK10; compound concentrations: 100 nM and 1000 nM (sheet 'Samples'), CATDS: 2.6189541098699299E-2",32 nM
same,potency estimated from few doses,MAP2K2,2520 nM
same,potency estimated from few doses,"MAP4K2; compound concentrations: 100 nM and 1000 nM (sheet 'Samples'), CATDS: 1.18083453898033E-2",173 nM
same,potency estimated from few doses,"MAP4K3; compound concentrations: 100 nM and 1000 nM (sheet 'Samples'), CATDS: 1.3665369195518201E-2",120 nM
same,potency estimated from few doses,MAP4K5; CATDS: 2.1531310564231101E-2,45.7 nM
same,potency estimated from few doses,"RPS6KA1; compound concentrations: 100 nM and 1000 nM (sheet 'Samples'), CATDS: 7.3742407001506898E-3",792 nM
same,potency estimated from few doses,"SLK; compound concentrations: 100 nM and 1000 nM (sheet 'Samples'), CATDS: 7.3686549547766099E-3",794 nM
same,potency estimated from few doses,"TGFBR1; compound concentrations: 100 nM and 1000 nM (sheet 'Samples'), CATDS: 6.2904955022957598E-3",1740 nM
CNCC#Cc1c(F)ccc2c1/C(=C/c1[nH]ccc1OC)C(=O)N2.Cl [RO0281601-001],potency estimated from few doses,STK11; CATDS: 2.1927929235579201E-2,1930 nM
CN(C)CC(O)COc1ccc(Nc2nccc(-c3cnn4nc(N5CCOCC5)ccc34)n2)cc1 (stereo not shown) [GW767488X],potency estimated from few doses,CDK10; [1],1360 nM
same,potency estimated from few doses,IKBKE; [1],2010 nM
same,potency estimated from few doses,NEK9; [1],314 nM
same,potency estimated from few doses,PIK3C3; [1],581 nM
COc1cc(Nc2nccc(-c3cnn4ncccc34)n2)cc(OC)c1 [GW801372X],potency estimated from few doses,"NEK9; compound concentrations: 100 nM and 1000 nM (sheet 'Samples'), CATDS: 4.3233777925034599E-2",142 nM
same,potency estimated from few doses,PIK3C2A; CATDS: 1.7083513618659799E-2,2260 nM
CCn1c(-c2nonc2N)nc2c(C#CC(C)(C)O)nc(O[C@@H](CN)c3ccccc3)cc21.O=C(O)C(F)(F)F [GSK1007102B],potency estimated from few doses,AKT3; [1],719 nM
O=C(O)C(F)(F)F.O=c1[nH]ccc2nc(N[C@@H]3CCNC3)nc(Nc3cc(Cl)cc(Cl)c3)c12 [GSK2188764A],potency estimated from few doses,MAP4K2; [1],70.1 nM
same,potency estimated from few doses,PIM2; [1],2030 nM
same,potency estimated from few doses,SLK; [1],826 nM
CN(c1ccc(NC(=O)NCCN2CCOCC2)cc1)c1ccnc(Nc2ccc(CS(C)(=O)=O)cc2)n1.Cl [GW830365A],potency estimated from few doses,"DDR1; compound concentrations: 100 nM and 1000 nM (sheet 'Samples'), CATDS: 4.92942958534755E-2",1360 nM
CCN(CC)Cc1ccc(Nc2nccc(-c3cnn4ncccc34)n2)cc1 [GW780056X],potency estimated from few doses,"NEK9; compound concentrations: 100 nM and 1000 nM (sheet 'Samples'), CATDS: 2.0464339173062999E-2",1220 nM
Cc1cccc(Nc2nc(N[C@H]3CCNC3)ncc2C(N)=O)c1.Cl [GSK2197149A],potency estimated from few doses,PIK3C3; [1],1110 nM

# Source: publication PMC11062922 (Nature Chemical Biology, 2023)
